Hit rate of the full screen: of about 2,500 compounds, about 790 (32%) were called active. These entries were drawn from the full list. A number with no mark means an inactive call.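 The calls were made as follows: active = mean cytotoxicity at 5 µM above about 25% (limit read from the data); inactive = the rest.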
Assay: cell viability loss, Sufu-null reporter line – ATP luminescence, single concentration, cytotoxicity control for Gli-SUFU antagonist project, confirmation (AID 651994);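 also: cells exposed to compound overnight for roughly 16 to 18 hours; plate controls were DMSO wells with cells for no effect and medium without cells for full effect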
Settings: Sufu-KO-LIGHT cells cytotoxicity, at 5 µM, active compounds read high

Row | SMILES | cytotoxicity
1 | COC(=O)c1ccccc1NC(=O)C1(S(=O)(=O)c2ccc(Cl)cc2)CC1 | -1.28%
2 | C/C(=N\Nc1ccc(Cl)nn1)c1ccccc1O | 23.9%
3 | O=C(C[C@H]1C/C=C\C[C@@H](NC(=O)OCC2c3ccccc3-c3ccccc32)C(=O)O[C@@H](c2ccccc2)CNC1=O)N[C@H](CO)Cc1ccccc1 | 18.6%
4 | COc1cc(C(=O)OC2CCOC2=O)c([N+](=O)[O-])cc1OC (configuration not stated) | 3.16%
5 | COc1ccc2nc(SCC(=O)Nc3c(C)cc(C)cc3C)[nH]c2c1 | 11.7%
6 | O=C1/C(=C/c2ccc(F)cc2)SC(=S)N1NS(=O)(=O)c1ccccc1 | 16.4%
7 | COc1ccc(NS(=O)(=O)c2ccc(N3CCN(CCO)CC3)c([N+](=O)[O-])c2)cc1 | 16.4%
8 | Cn1c(=O)c2c(nc(NCCc3ccccc3)n2Cc2ccccc2)n(C)c1=O | 34.7% (active)
9 | CN(C)CCN(C(=O)C1CCCCC1)c1nc2cc3c(cc2s1)OCO3 | 20.3%
10 | CC(=O)Nc1cccc(OCC(=O)/C=C2\N(C)c3ccccc3C2(C)C)c1 | 23.9%
11 | COCCn1c(CN2CCC(Cc3ccccc3)CC2)nc2c1c(=O)n(C)c(=O)n2C | 19.8%
12 | Cc1c(Cl)c([N+](=O)[O-])nn1Cc1ccc(C(=O)N/N=C\c2cc(Cl)ccc2O)o1 | 29% (active)
13 | COc1ccc(C(=O)NC2CCCc3c2cnn3-c2cccc(C)c2C)c(OC)n1 (configuration not stated) | 26.7% (active)
14 | O=c1c2ccccc2nc2n1C(CSCc1cccc(C(F)(F)F)c1)CS2 (configuration not stated) | 34.2% (active)
15 | CC(C)C(=O)Nc1nnc(SCC(=O)N2C(C)CCCC2C)s1 (configuration not stated) | 1.96%
16 | Cc1ccc(-c2nc(CSCC(=O)NC3CCN(Cc4ccccc4)CC3)c(C)o2)cc1 | 12%
17 | CC(=O)c1c(C)[nH]c(C(=O)OCC(=O)Nc2sc3c(c2C#N)CCCC3)c1C | 17.2%
18 | O=C(CN1CCN(S(=O)(=O)c2cc(Cl)ccc2Cl)CC1)c1ccc(O)c(O)c1 | 14.6%
19 | Cc1ccc(NC(=S)Nc2ccc(F)cc2)cc1 | 25.1% (active)
20 | CC(C)c1ccc(OCC(O)CN2CCN(c3ccccn3)CC2)cc1 (configuration not stated) | 9.73%
21 | O=C(Nc1cccc(S(=O)(=O)Nc2ccc(Cl)cc2)c1)c1ccc2c(c1)OCCO2 | 28.9% (active)

Row | SMILES | cytotoxicity
22 | O=C(c1cc(Cl)cc(Cl)c1)N1CCC(=O)N(C(COCc2ccccc2)Cc2ccccc2)CC1 (configuration not stated) | 21.8%
23 | COC(=O)c1ccc(CSc2nnc(N)s2)o1 | 21.4%
24 | COc1ccc(Cn2c(-c3ccc(Cl)cc3)c[n+]3ccccc23)cc1 | 15.3%
25 | Cc1cc(C)c(SCCc2ccncc2)c(C)c1 | 29.5% (active)
26 | COc1ccccc1N1CCN(Cc2cc(OC)c3c(c2)OCO3)CC1 | 22.5%
27 | C=CCn1c(SCC(=O)CC(=O)OCC)nc2cc(C(=O)N3CCC(C(N)=O)CC3)ccc2c1=O | 3.69%
28 | Cc1nonc1C1CCCN1C(=O)c1cc(COc2cccc(C(F)(F)F)c2)on1 (configuration not stated) | 29.3% (active)
29 | COc1cccc(-n2cc(C(=O)O)c3ccccc3c2=O)c1 | 25.1% (active)
30 | CN1C(CC(=O)Nc2ccc(Br)cc2)c2ccccc2CC1(C)C (configuration not stated) | 15.7%
31 | NC(N)=Nc1nc(-c2ccccc2)c2cc(Cl)ccc2n1 | 27.1% (active)
32 | CCOc1ccc(-n2c(O)c(/C=N/c3ccnn3Cc3ccncc3)c3ccccc3c2=O)cc1 | 23.8%
33 | CCN(CC)S(=O)(=O)c1ccc(Cl)c(C(=O)NC(C)C(c2cccs2)N2CCCC2)c1 (configuration not stated) | 13.4%
34 | COc1ccc(NS(=O)(=O)c2ccc(NC(C)=O)cc2)cc1OC | 14%
35 | CCOc1cccc(/C=N/NC(=S)NCCN2CCOCC2)c1O | 20.7%
36 | O=C(NC1CCN(C(=S)Nc2ccc(Cl)cc2)CC1)C1CCCCC1 | 2.7%
37 | O=C1C=C(c2ccnc3cc(Cl)ccc23)C[C@@H](c2ccc3c(c2)OCO3)C1 | 30.6% (active)
38 | CC(=O)/C(=N\Nc1ccc(Cl)cc1Cl)Sc1cccc2cccnc12 | 25.7% (active)
39 | CC1(C)CC(=O)c2c(n(S(=O)(=O)c3ccccc3)c3ccc(NS(=O)(=O)c4ccccc4)cc23)C1 | 23.1%
40 | CC(C)(C)c1ccc(Oc2ccc(N)cc2)cc1 | 18.4%
41 | N#CC(C#N)=CN=c1ccn(Cc2ccc(Cl)cc2Cl)cc1 | 29.5% (active)
42 | O=C(Nc1ccnn1C1CCN(C/C=C/c2ccc(F)cc2)CC1)C1CCCC1 | 2.29%

Reference: PubChem BioAssay AID651994 (Sanford-Burnham Center for Chemical Genomics, 2013)
